# Reference: PubChem BioAssay (NCATS)
# Records with an inconclusive call do not appear. A call without a number means that no potency is given here. A number with no mark means an inactive call. The source made the active and inactive calls. The call rests on the fitted dose curve; in most records, active means well fitted inhibition curve with a large enough effect; inconclusive means small, poorly fitted or top-dose-only effect; inactive means flat fitted curve, though single readings scatter.
# Assay: P-glycoprotein substrates identified in KB-8-5-11 adenocarcinoma cell line, qHTS therapeutic library screen (AID 1346987); further: nearly all actives have a fitted effect of over 65% in size
# Details: KB-8-5-11 (P-gp overexpressing) viability, CellTiter-Glo, 72 h; series mostly up to 44.5 µM
# How it was run: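 KB-8-5-11, a colchicine-selected P-gp-overexpressing KB-3-1 subline, was grown without colchicine for the assay. Cells were seeded at 500 cells/well, dosed in concentration-response and incubated 72 h at 37 degree C, 5% CO2. Viability was read by CellTiter-Glo luminescence.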
Compound,Potency,"activity change, negative = cytotoxicity"
CC1C/C=C/C=C\CCCCC(O)C/C=C/C(=O)O1 (configuration not stated),inactive,–
O=C(O)CCc1cc2ccoc2cc1O[C@@H]1O[C@H](CO[C@@H]2OC[C@](O)(CO)[C@H]2O)[C@@H](O)[C@H](O)[C@H]1O,inactive,–
C=C1CCC2(OC1)OC1CC3C4CC=C5CC(O)CC(O[C@@H]6OC[C@@H](O)[C@H](O)[C@H]6O)C5(C)C4CCC3(C)C1(O)C2C (some centres not stated),inactive,–
COc1ccccc1CC(C(=O)O)N(C)C(=O)c1ccccc1 (configuration not stated),inactive,–
C=C[C@H]1[C@H](O[C@@H]2O[C@H](CO)[C@@H](O)[C@H](O)[C@H]2O)OC=C(C(=O)OC)[C@H]1C[C@@H]1N[C@H](C(=O)O)Cc2c1[nH]c1ccccc21,inactive,–
O=C(/C=C/c1ccc(O)cc1)OC[C@H]1O[C@@H](OC(=O)/C=C/c2ccccc2)[C@H](O)[C@@H](O)[C@@H]1O,inactive,–
CC1=CC(=O)C2C(C)(C)CCCC2(C)C12CCC1(COC(=O)C1)O2 (configuration not stated),inactive,–
C[C@@H]1O[C@@H](O[C@H]2[C@H](O[C@H]3[C@H](O[C@H]4CC[C@@]5(C=O)C(CC[C@]6(C)C5CC=C5C7CC(C)(C)C[C@@H](O)[C@]7(C)CC[C@]56C)C4(C)C)O[C@H](C(=O)O)[C@@H](O)[C@@H]3O)OC[C@@H](O)[C@@H]2O)[C@H](O)[C@H](O)[C@H]1O (some centres not stated),–,5.8% [at 9.29 µM]
CC(=C/C(=O)O)/C=C/[C@]1(O)[C@@]2(C)CO[C@]1(C)C[C@H](O[C@@H]1O[C@H](CO)[C@@H](O)[C@H](O)[C@H]1O)C2,inactive,–
CCNC(=O)[C@H]1O[C@H](n2cnc3c(NCC(c4ccccc4)c4ccccc4)nc(C(=O)NCCNC(=O)NC4CCN(c5ccccn5)CC4)nc32)[C@H](O)[C@@H]1O,inactive,–
CC(=O)O[C@H]1[C@H](Oc2ccccc2COC(=O)C2(O)C=CCCC2=O)O[C@H](CO)[C@@H](O)[C@@H]1O (some centres not stated),inactive,–
CC1(C)CC[C@]2(C(=O)O)CC[C@]3(C)C(=CCC4[C@@]5(C)C[C@@H](O)[C@H](O)C(C)(C)C5CC[C@]43C)[C@@H]2[C@@H]1O (some centres not stated),inactive,–
CCC/C=C/C(=O)O[C@H]1CC(C)(C)CC2[C@]13[C@H](O)O[C@@]21CCC2[C@@]4(C)CC[C@H](O[C@@H]5O[C@H](C(=O)O)[C@@H](O)[C@H](O[C@@H]6O[C@H](CO)[C@H](O)[C@H](O)[C@H]6O[C@@H]6O[C@@H](C)[C@H](O)[C@@H](O)[C@H]6O[C@@H]6OC[C@](O)(CO)[C@H]6O)[C@H]5O[C@@H]5O[C@H](CO)[C@H](O)[C@H](O)[C@H]5O)C(C)(C)C4CC[C@@]2(C)[C@]1(C)C[C@H]3OC(C)=O (some centres not stated),–,0.402% [at 9.29 µM]
CC1(C)O[C@]23C[C@H]1C[C@H](OC(=O)c1ccoc1)[C@]2(C)[C@@H](OC(=O)c1ccoc1)CCC3(C)O (some centres not stated),inactive,–
NCc1ccc(OCCCc2sc(-c3ccc4c(c3)/C(=N/Nc3nc5ccccc5s3)CCC4)nc2C(=O)O)cc1,inactive,–
COc1ccc(C2=CC(=O)OC2Cc2ccc(O)cc2)c(O)c1 (configuration not stated),inactive,–
C=CC1C(O[C@@H]2O[C@H](CO)[C@@H](O)[C@H](O)[C@H]2O)OC=C(C(=O)OC)C1CC(=O)O (some centres not stated),inactive,–
COc1cc(/C=C/C(=O)OC2CC(OC(C)=O)C(OC(C)=O)C3C2CCC2C(=O)OC(c4ccoc4)CC23C)ccc1O[C@@H]1O[C@H](CO)[C@@H](O)[C@H](O)[C@H]1O (some centres not stated),inactive,–
COC(=O)C1=CO[C@@H](O[C@@H]2O[C@H](CO)[C@@H](O)[C@H](O)[C@H]2O)[C@@H]2[C@@H](C(=O)OC)[C@@H](O)C(O)[C@H]12 (some centres not stated),inactive,–
C=CC(C)(O)CC/C=C(/C)C(=O)OC1C(OC2OCC(OC3OC(CO)C(O)C(O)C3O)C(OC3OCC(O)C(OC4OC(C)C(O)C(O)C4O)C3O)C2O)COC(OC(=O)C23CCC(C)(C)CC2C2=CCC4C5(C)CCC(OC6OC(CO)C(OC7OC(CO)C(O)C(OC8OCC(O)C(O)C8O)C7O)C(O)C6O)C(C)(C)C5CCC4(C)C2(C)CC3O)C1O (configuration not stated),–,-0.997% [at 5.11 µM]
C=C1C[C@]23C[C@H]1CC[C@H]2[C@]1(C)CCC[C@@]2(CO)C(=O)O[C@H]([C@H]21)[C@@H]3O,inactive,–
COc1cc(/C=C/C(=O)OC[C@H]2O[C@H](O[C@]3(CO)O[C@H](CO)[C@@H](O)[C@@H]3O)[C@H](O)[C@@H](O)[C@@H]2O)cc(OC)c1O,inactive,–
